# Test results taken from the supplement of paper PMC9135407.
# Several values for one entry are separate records, joined by “and”; a condition that tells them apart may be missing. Equal values may be shown once. Where a name gives a salt, the structure may show the parent alone. Screen size: about 5,800 compounds; about 620 (11%) showed activity. Only a selection was taken, and actives are over-represented in it overall. Values without a mark were called inactive.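 How the source made its calls: active = score above a cut-off or among the top three wells of a plate; in these data no inactive exceeds 0.85.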
# Test system: primary human hepatic stellate cells (donor 1)
# Assay: scaled lipid accumulation score (0 = DMSO-like, 1 = nortriptyline-like); higher = stronger HSC inactivation (lipid re-accumulation), active = hit call of the paper
# Conditions: 48 h
# [1] = library stock concentration: 10 mM
# [2] = library stock concentration: 3.33 mM
# [3] = library stock concentration: 1 mM
structure (smiles),measurement,setting,value
CC(N)c1cccc(Cl)c1Cl (stereo unspecified),scaled lipid accumulation score,[1],0.208
O=C(O)c1ccc2[nH]cc(CCCCN3CC=C(c4ccccc4)CC3)c2c1 [Carmoxirole hydrochloride],scaled lipid accumulation score,[1],0.073
CN1C2CC(O)CC1C1OC12 (stereo unspecified) [Scopine],scaled lipid accumulation score,[2],≤ 0
same,scaled lipid accumulation score,[1],≤ 0
CCCCCCCCCCCCCCCC(=O)OCC(COP(=O)([O-])OCC[N+](C)(C)C)OC(C)=O (stereo unspecified),scaled lipid accumulation score,[3],0.014
C=C(C)[C@@H]1[C@H]2OC(=O)[C@@H]1[C@]1(O)C[C@H]3O[C@]34C(=O)O[C@H]2[C@]14C.CC(C)(O)[C@@H]1[C@H]2OC(=O)[C@@H]1[C@]1(O)C[C@H]3O[C@]34C(=O)O[C@H]2[C@]14C [Picrotin - Picrotoxinin],scaled lipid accumulation score,[1],≤ 0
c1cncc(C2=NCCC2)c1 [Myosmine],scaled lipid accumulation score,,≤ 0
CC(=O)OCC1=C(C(=O)[O-])N2C(=O)[C@@H](NC(=O)CCC[C@@H](N)C(=O)[O-])[C@H]2SC1.[Zn+2] [Cephalosporin C zinc salt],scaled lipid accumulation score,[1],0.329
COc1cc2c3cc1Oc1c(OC)c(OC)cc4c1[C@@H](Cc1cccc(c1)Oc1ccc(c(O)c1)C[C@@H]3N(C)CC2)N(C)CC4 [Berbamine hydrochloride],scaled lipid accumulation score,[1],≤ 0
COc1ccc(C[C@H]2NC[C@H](O)[C@H]2OC(C)=O)cc1 [Anisomycin] [listing 1 of 3 here],scaled lipid accumulation score,[1],0.806
COc1ccc(C[C@H]2NC[C@H](O)[C@H]2OC(C)=O)cc1 [Anisomycin] [listing 2 of 3 here],scaled lipid accumulation score,,1.05 (active)
COc1ccc(C[C@@H]2NC[C@@H](O)[C@@H]2OC(C)=O)cc1 [Anisomycin],scaled lipid accumulation score,library stock concentration: 18.8 mM,0.899 (active)
COc1ccc(C[C@H]2NC[C@H](O)[C@H]2OC(C)=O)cc1 [Anisomycin] [listing 3 of 3 here],scaled lipid accumulation score,[1],1.39 (active)
O[C@@H]1CCCC[C@H]1N1CCC(c2ccccc2)CC1 [L(-)-vesamicol hydrochloride],scaled lipid accumulation score,,≤ 0
CC(C)(C)NCC(O)COc1cccc2[nH]c(C#N)cc12 (stereo unspecified) [Cyanopindolol hemifumarate],scaled lipid accumulation score,[1],0.049
CC(C)[C@@H]1NC(=O)[C@H](C)OC(=O)[C@@H](C(C)C)NC(=O)[C@@H](C(C)C)OC(=O)[C@H](C(C)C)NC(=O)[C@H](C)OC(=O)[C@@H](C(C)C)NC(=O)[C@@H](C(C)C)OC(=O)[C@H](C(C)C)NC(=O)[C@H](C)OC(=O)[C@@H](C(C)C)NC(=O)[C@@H](C(C)C)OC1=O [Valinomycin],scaled lipid accumulation score,library stock concentration: 4.5 mM,0.447
CC1=NN=C(c2ccc(N)cc2)c2cc3c(cc2C1)OCO3,scaled lipid accumulation score,[1],≤ -0.07 and ≤ -0.006
CC[C@H](C)[C@H]1O[C@]2(C=C[C@@H]1C)C[C@@H]1C[C@@H](C/C=C(\C)[C@@H](O[C@H]3C[C@H](OC)[C@@H](O[C@H]4C[C@H](OC)[C@@H](O)[C@H](C)O4)[C@H](C)O3)[C@@H](C)/C=C/C=C3\CO[C@@H]4[C@H](O)C(C)=C[C@@H](C(=O)O1)[C@]34O)O2.CO[C@H]1C[C@H](O[C@H]2[C@H](C)O[C@@H](O[C@@H]3/C(C)=C/C[C@@H]4C[C@@H](C[C@]5(C=C[C@H](C)[C@@H](C(C)C)O5)O4)OC(=O)[C@@H]4C=C(C)[C@@H](O)[C@H]5OC/C(=C\C=C\[C@@H]3C)[C@]54O)C[C@@H]2OC)O[C@@H](C)[C@@H]1O [Avermectin b1],scaled lipid accumulation score,[1],≤ 0
CC[C@H](C)[C@H]1O[C@]2(C=C[C@@H]1C)C[C@@H]1C[C@@H](C/C=C(\C)[C@@H](O[C@H]3C[C@H](OC)[C@@H](O[C@H]4C[C@H](OC)[C@@H](O)[C@H](C)O4)[C@H](C)O3)[C@@H](C)/C=C/C=C3\CO[C@@H]4[C@H](O)C(C)=C[C@@H](C(=O)O1)[C@]34O)O2.CO[C@H]1C[C@H](O[C@H]2[C@H](C)O[C@@H](O[C@@H]3/C(C)=C/C[C@@H]4C[C@@H](C[C@]5(C=C[C@H](C)[C@@H](C(C)C)O5)O4)OC(=O)[C@@H]4C=C(C)[C@@H](O)[C@H]5OC/C(=C\C=C\[C@@H]3C)[C@]54O)C[C@@H]2OC)O[C@@H](C)[C@@H]1O [Avermectin B1],scaled lipid accumulation score,,≤ 0
CC[C@H](C)[C@H]1O[C@]2(C=C[C@@H]1C)C[C@@H]1C[C@@H](C/C=C(\C)[C@@H](O[C@H]3C[C@H](OC)[C@@H](O[C@H]4C[C@H](OC)[C@@H](O)[C@H](C)O4)[C@H](C)O3)[C@@H](C)/C=C/C=C3\CO[C@@H]4[C@H](O)C(C)=C[C@@H](C(=O)O1)[C@]34O)O2.CO[C@H]1C[C@H](O[C@H]2[C@H](C)O[C@@H](O[C@@H]3/C(C)=C/C[C@@H]4C[C@@H](C[C@]5(C=C[C@H](C)[C@@H](C(C)C)O5)O4)OC(=O)[C@@H]4C=C(C)[C@@H](O)[C@H]5OC/C(=C\C=C\[C@@H]3C)[C@]54O)C[C@@H]2OC)O[C@@H](C)[C@@H]1O [Abamectin],scaled lipid accumulation score,library stock concentration: 2.3 mM,0.027 and ≤ 0
O=C1C=CC[C@@H]2[C@H]3CCCN4CCC[C@@H](CN12)[C@@H]34 [Sophocarpine],scaled lipid accumulation score,[2],≤ 0
same,scaled lipid accumulation score,[1],≤ 0
CCCCC/C=C\C/C=C\C/C=C\C/C=C\CCCC(=O)NCCOP(=O)(O)O [Arachidonoyl Ethanolamide Phosphate],scaled lipid accumulation score,[3],≤ 0
"C/C(=C\c1csc(C)n1)[C@@H]1C[C@@H]2O[C@]2(C)CCC[C@H](C)[C@H](O)[C@@H](C)C(=O)C(C)(C)[C@@H](O)CC(=O)O1 [Epothilone B (EPO906, Patupilone)]",scaled lipid accumulation score,[2],≤ 0
same,scaled lipid accumulation score,[1],≤ 0
CCCCC/C=C\C/C=C\C/C=C\C/C=C\CCCC(N)=O [Arachidonoyl amide],scaled lipid accumulation score,[3],≤ 0
CCCCC/C=C\C/C=C\C/C=C\C/C=C\CCCC(N)=O [Arachidonamide],scaled lipid accumulation score,[3],≤ -0.021
CN1C2CCC1CC(OC(c1ccccc1)c1ccc(Cl)cc1)C2.Cl (stereo unspecified),scaled lipid accumulation score,[1],1.07 (active)
CN1[C@@H]2CC[C@H]1C[C@@H](OC1c3ccccc3CCc3ccccc31)C2 [Deptropine citrate],scaled lipid accumulation score,,0.266
CN1[C@H]2C[C@H](OC(=O)[C@H](CO)c3ccccc3)C[C@@H]1[C@@H](O)C2,scaled lipid accumulation score,[1],≤ 0
COc1cc(C(=O)OC2CC3CCC(C2)N3C)ccc1O (stereo unspecified) [Fillalbin],scaled lipid accumulation score,,≤ 0
CN1[C@H]2C[C@H](OC(=O)[C@H](CO)c3ccccc3)C[C@@H]1[C@@H](O)C2 [Anisodamine],scaled lipid accumulation score,[1],0.076
CN1[C@@H]2CC[C@H]1C[C@@H](OC(c1ccccc1)c1ccccc1N)C2 (stereo partly specified) [Aminobenztropine],scaled lipid accumulation score,[1],0.656
CN1C2CCC1CC(OC(c1ccc(F)cc1)c1ccc(F)cc1)C2.Cl (stereo unspecified),scaled lipid accumulation score,[1],1.29 (active)
CC(C)(C)OC(=O)NC1[C@H]2CNC[C@@H]12 (stereo partly specified),scaled lipid accumulation score,[1],≤ -0.033
CCCCCCCCCCCCCCCCSP(=O)([O-])OCC[N+](C)(C)C [thio-Miltefosine],scaled lipid accumulation score,[3],≤ 0
CCCCC/C=C\C/C=C\C/C=C\C/C=C\CCCC(=O)NCc1ccoc1,scaled lipid accumulation score,[3],≤ 0
CCCCC(C#N)(Cn1cncn1)c1ccc(Cl)cc1 (stereo unspecified) [Myclobutanil],scaled lipid accumulation score,library stock concentration: 6.9 mM,≤ 0
[O-][n+]1ccccc1[S-].[O-][n+]1ccccc1[S-].[Zn+2] [Pyrithione zinc],scaled lipid accumulation score,library stock concentration: 6.3 mM,0.435
same,scaled lipid accumulation score,[1],0.127
c1cncc([C@@H]2CCCCN2)c1 [Anabasine],scaled lipid accumulation score,,≤ 0
c1cncc([C@@H]2CCCN2)c1 [Nornicotine],scaled lipid accumulation score,[1],≤ 0
Fc1cc(F)c2c(c1)[C@H]1C=CC[C@@H]1C(c1cccnc1)N2 (stereo partly specified) [Golgicide A],scaled lipid accumulation score,[2],0.872 (active)
same,scaled lipid accumulation score,[1],1.03 (active)
C[C@H](CCC(=O)O)C[C@H](C)C[C@H](C)C(=O)/C=C(\O)[C@H](C)C[C@H](C)C/C=C/[C@@H](C)[C@@H](O)[C@@H](C)[C@@H](O)C[C@@H]1CC[C@@](C)([C@H]2CC[C@@](C)([C@@H](C)O)O2)O1 [Ionomycin],scaled lipid accumulation score,library stock concentration: 7.1 mM,0.48
O=C1CN=C(c2ccccc2)c2cc([N+](=O)[O-])ccc2N1 [Nitrazepam],scaled lipid accumulation score,[1],≤ 0
COc1ccc(CNC(=O)/C=C/c2ccc3[nH]cc(CCN(C)C)c3c2)cc1 [listing 1 of 2 here],scaled lipid accumulation score,[1],0.736
COc1ccc2[nH]cc(CCN)c2c1 [O-Methylserotonin hydrochloride],scaled lipid accumulation score,[1],≤ -0.055
COc1ccc2[nH]cc(CCN)c2c1 [5-Methoxytryptamine],scaled lipid accumulation score,[1],≤ 0
COc1ccc(CNC(=O)/C=C/c2ccc3[nH]cc(CCN(C)C)c3c2)cc1 [listing 2 of 2 here],scaled lipid accumulation score,[1],1.03 (active)
O[C@H]1[C@H](O)[C@@H](O)CN2CC[C@H](O)[C@H]12 [Castanospermine],scaled lipid accumulation score,[1],≤ 0
same,scaled lipid accumulation score,library stock concentration: 26.4 mM,0.125
CCCCCC=CCC=CCC=CCC=CCCCC(=O)NCC(O)CC(=O)O (stereo unspecified) [N-Arachidonoyl-3-hydroxy-.gamma.-Aminobutyric Acid],scaled lipid accumulation score,[3],≤ 0
CC[C@H]1CN2CC[C@H]1C[C@H]2[C@H](O)c1ccnc2ccc(OC)cc12 [Hydroquinine hydrobromide hydrate],scaled lipid accumulation score,,≤ 0
CCCC[C@H]1C(=O)O[C@H](C)[C@H](NC(=O)c2cccc(NC=O)c2OC)C(=O)O[C@@H](C)[C@@H]1OC(=O)CC(C)C [2-methoxyantimycin A3],scaled lipid accumulation score,library stock concentration: 9.4 mM,0.292
CC(C)(C)c1cc(C=C(C#N)C#N)cc(C(C)(C)C)c1O [Tyrphostin 9] [listing 1 of 2 here],scaled lipid accumulation score,[2],0.175
same,scaled lipid accumulation score,library stock concentration: 17.7 mM,0.752
CC(C)(C)c1cc(C=C(C#N)C#N)cc(C(C)(C)C)c1O [Tyrphostin 9] [listing 2 of 2 here],scaled lipid accumulation score,[1],1.27 (active)
CC(C)(C)c1cc(C=C(C#N)C#N)cc(Br)c1O,scaled lipid accumulation score,[2],≤ 0
same,scaled lipid accumulation score,[1],≤ 0
CC(C)(C)c1cc(C=C(C#N)C#N)cc(C(C)(C)C)c1O [Tyrphostin A9],scaled lipid accumulation score,[1],0.728
